# Inconclusive results are not listed. The source made the active and inactive calls.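 The calls were made as follows, unless noted: active = cell viability at or below a set limit in both duplicate runs, the limit being the all-compound median minus 4 SD (cut at about 23% in these data, passing the limit was not always enough); inconclusive = no clear call, values can overlap the other calls; inactive = the rest.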
# Experiment: viability gain of MRP-1-high H69AR cells under doxorubicin, pilot screen, MRP-1 activator project, CellTiter-Glo, duplicate (AID 807;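 active = viability increase at or above a cutoff of the median across tested compounds plus 3 SD, cut at about 8.5% in these data, passing the limit was not always enough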;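 also: compound pretreatment 18-22 h then 72 h combined with doxorubicin; 0% = doxorubicin alone and 100% = vehicle without doxorubicin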)
# Conditions: H69AR viability with doxorubicin, CellTiter-Glo luminescence; at 10 µM; hits give high values
row,SMILES,viability increase
1,CCOC(=O)C1=C(C)Nc2nc(C)nn2C1c1ccc(C)cc1 (stereo not given),-1.84% (inactive)
2,COc1cc(C)c(S(=O)(=O)NCc2ccc3c(c2)OCO3)cc1C,0.6% (inactive)
3,O=C(Oc1ccnc2cc(Cl)ccc12)N1CCOCC1,-3.29% (inactive)
4,CCC(Sc1nccn1C)C(=O)Nc1nnc(C)s1 (stereo not given),5% (inactive)
5,c1ccc(Oc2nc(Oc3ccccc3)nc(N3CCOCC3)n2)cc1,-2.99% (inactive)
6,O=C(Nc1ccc(Oc2ccccc2)cc1)c1cnc2n(c1=O)CCS2,5.46% (inactive)
7,Nc1c(C(=O)NCc2ccccc2)nnn1Cc1ccc(F)cc1,-0.8% (inactive)

# Experiment: growth suppression of beta-catenin knockout HCT116, pilot screen, human colon tumor cells (AID 823);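 also: 0% = wells killed by 20 µM Hyamine and 100% = untreated DMSO cell wells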
# Conditions: CellTiter-Glo, 60 h, at 10 µM, hits give low values
row,SMILES,viability
1,CCCCS(=O)(=O)/C=C\C=C/S(=O)(=O)CCCC,1.4% (active)
2,O=C1C(C=NCc2cccnc2)=C(O)c2ccccc21,94.1% (inactive)
3,O=C(Nc1ccccc1)C1CC(=O)N(C2CCCCC2)C1 (stereo not given),105% (inactive)
4,CC(=O)NC(CCS(C)(=O)=O)C(=O)Nc1cc(Cl)ccc1Cl (stereo not given),105% (inactive)
5,Cc1csc(NC(=O)C(CC(C)C)NS(=O)(=O)c2ccc3c(c2)oc(=O)n3C)n1 (stereo not given),103% (inactive)
6,CCOC(=O)N1CCN(c2c(N3CCOCC3)c(=O)c2=O)CC1,106% (inactive)
7,CC(=NCCc1ccccc1)C1=C(O)COC1=O,98.2% (inactive)
8,CCOC(=O)C1=C(C)NC(=O)NC1c1ccc(C)o1 (stereo not given),105% (inactive)
9,Nc1c(C(=O)CCC(=O)O)oc2ccc(Cl)cc12,100% (inactive)
10,CCOc1ccc(-c2nnc3ccc(SCC(=O)N4CCCCC4)nn23)cc1,110% (inactive)
11,O=C(CC1SC(=Nc2ccccc2)N(CCCCO)C1=O)NCc1ccccc1 (stereo not given),89.5% (inactive)
12,COc1ccc(C)cc1NC(=O)c1cnc2scc(C)n2c1=O,87.8% (inactive)
13,COc1ccc(OCc2nnc3n2N=C(c2ccc(OC)cc2)CS3)cc1,69.9% (inactive)
14,O=C(Nc1nnc(-c2ccc(F)cc2)o1)c1ccco1,97.5% (inactive)
15,CC(=O)Nc1c2c(nn1-c1cccc(Cl)c1)CS(=O)C2 (stereo not given),94.1% (inactive)
16,Cc1cc(NCc2ccco2)nc2cc(O)ccc12,92.7% (inactive)
17,Cc1nnc(NC(=O)CSc2nnc(CNC(=O)c3ccccc3)n2-c2ccccc2)s1,96.1% (inactive)
18,COc1ccc(N2Cc3cccc(C(=O)N4CCN(C(=O)c5ccco5)CC4)c3C2=O)cc1,99.3% (inactive)
19,O=C(Nc1nc(-c2cccs2)cs1)c1ccc(S(=O)(=O)N2CCCCC2)cc1,71.7% (inactive)
20,CN1CCN(C(=O)C2CCC(CNS(=O)(=O)c3cccc4cccnc34)CC2)CC1 (stereo not given),99% (inactive)

row,SMILES,viability
1,CCOc1ccc(CC(=O)Nc2c(C(N)=O)oc3ccc(Br)cc23)cc1OCC,61% (inactive)
2,CCC(C)(C(=O)NC1CCCCC1)N(Cc1ccco1)C(=O)CNC(=O)c1ccccc1 (stereo not given),83.5% (inactive)
3,COC(=O)c1nc2cc(C)ccn2c1F,105% (inactive)
4,CN(CC(=O)N1CCCCCC1)S(=O)(=O)c1cccc2cccnc12,101% (inactive)
5,CN(C)c1nc(Oc2ccc(/C=N/O)cc2)nc(N(C)C)n1,101% (inactive)
6,COc1ccc(Br)cc1S(=O)(=O)N1CCN=C1C,91.1% (inactive)
7,COc1ccc(COC(=O)C2=C(C)NC(=O)NC2c2ccc(O)c(OC)c2)cc1 (stereo not given),93.1% (inactive)
8,COc1ccc(-c2nc(Cn3c(SCc4cccc(F)c4)nc4ccncc43)c(C)o2)cc1OC,69.9% (inactive)
9,COc1ccc(-c2nnc(COc3ccc4ccccc4c3)o2)cc1OC,99.7% (inactive)
10,O=C(Cn1ncc2c1-c1ccccc1OC2)Nc1ccc(S(=O)(=O)N2CCCCC2)cc1,90.7% (inactive)
11,CCNS(=O)(=O)c1ccc(NC(=O)c2cccnc2)cc1,95% (inactive)
12,CCCCCCSc1nc2c(c(=O)[nH]c(=O)n2C)n1C,82% (inactive)
13,CCOC(=O)C1=C(C)Nc2nc(C)nn2C1c1ccc(C)cc1 (stereo not given),100% (inactive)
14,COc1cc(C)c(S(=O)(=O)NCc2ccc3c(c2)OCO3)cc1C,106% (inactive)
15,O=C(Oc1ccnc2cc(Cl)ccc12)N1CCOCC1,87.3% (inactive)
16,CCC(Sc1nccn1C)C(=O)Nc1nnc(C)s1 (stereo not given),101% (inactive)
17,c1ccc(Oc2nc(Oc3ccccc3)nc(N3CCOCC3)n2)cc1,83.7% (inactive)
18,O=C(Nc1ccc(Oc2ccccc2)cc1)c1cnc2n(c1=O)CCS2,68.8% (inactive)
19,Nc1c(C(=O)NCc2ccccc2)nnn1Cc1ccc(F)cc1,98.6% (inactive)

# Experiment: growth suppression of PTEN-deleted HCT116, pilot screen, cell-based, HCT116 clonal line, CellTiter-Glo (AID 824;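 active = viability at or below 27.92% in each of two runs, the all-compound median minus 4 SD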;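 also: 0% = 20 µM Hyamine control and 100% = vehicle cell control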)
# Conditions: 60 h, at 10 µM, hits give low values
row,SMILES,viability
1,CCCCS(=O)(=O)/C=C\C=C/S(=O)(=O)CCCC,1.36% (active)
2,O=C1C(C=NCc2cccnc2)=C(O)c2ccccc21,93.4% (inactive)
3,O=C(Nc1ccccc1)C1CC(=O)N(C2CCCCC2)C1 (stereo not given),101% (inactive)
4,CC(=O)NC(CCS(C)(=O)=O)C(=O)Nc1cc(Cl)ccc1Cl (stereo not given),92% (inactive)
5,Cc1csc(NC(=O)C(CC(C)C)NS(=O)(=O)c2ccc3c(c2)oc(=O)n3C)n1 (stereo not given),106% (inactive)
6,CCOC(=O)N1CCN(c2c(N3CCOCC3)c(=O)c2=O)CC1,97.2% (inactive)
7,CC(=NCCc1ccccc1)C1=C(O)COC1=O,99.9% (inactive)
8,CCOC(=O)C1=C(C)NC(=O)NC1c1ccc(C)o1 (stereo not given),100% (inactive)
9,Nc1c(C(=O)CCC(=O)O)oc2ccc(Cl)cc12,99.4% (inactive)
10,CCOc1ccc(-c2nnc3ccc(SCC(=O)N4CCCCC4)nn23)cc1,101% (inactive)
11,O=C(CC1SC(=Nc2ccccc2)N(CCCCO)C1=O)NCc1ccccc1 (stereo not given),86.4% (inactive)
12,COc1ccc(C)cc1NC(=O)c1cnc2scc(C)n2c1=O,84.8% (inactive)
13,COc1ccc(OCc2nnc3n2N=C(c2ccc(OC)cc2)CS3)cc1,66.4% (inactive)
14,O=C(Nc1nnc(-c2ccc(F)cc2)o1)c1ccco1,92.8% (inactive)
15,CC(=O)Nc1c2c(nn1-c1cccc(Cl)c1)CS(=O)C2 (stereo not given),100% (inactive)
16,Cc1cc(NCc2ccco2)nc2cc(O)ccc12,93.4% (inactive)
17,Cc1nnc(NC(=O)CSc2nnc(CNC(=O)c3ccccc3)n2-c2ccccc2)s1,96.5% (inactive)
18,COc1ccc(N2Cc3cccc(C(=O)N4CCN(C(=O)c5ccco5)CC4)c3C2=O)cc1,91% (inactive)
19,O=C(Nc1nc(-c2cccs2)cs1)c1ccc(S(=O)(=O)N2CCCCC2)cc1,61.8% (inactive)
20,CN1CCN(C(=O)C2CCC(CNS(=O)(=O)c3cccc4cccnc34)CC2)CC1 (stereo not given),100% (inactive)

row,SMILES,viability
1,CCOc1ccc(CC(=O)Nc2c(C(N)=O)oc3ccc(Br)cc23)cc1OCC,45% (inactive)
2,CCC(C)(C(=O)NC1CCCCC1)N(Cc1ccco1)C(=O)CNC(=O)c1ccccc1 (stereo not given),90.1% (inactive)
3,COC(=O)c1nc2cc(C)ccn2c1F,94.3% (inactive)
4,CN(CC(=O)N1CCCCCC1)S(=O)(=O)c1cccc2cccnc12,82% (inactive)
5,CN(C)c1nc(Oc2ccc(/C=N/O)cc2)nc(N(C)C)n1,85.1% (inactive)
6,COc1ccc(Br)cc1S(=O)(=O)N1CCN=C1C,83.4% (inactive)
7,COc1ccc(COC(=O)C2=C(C)NC(=O)NC2c2ccc(O)c(OC)c2)cc1 (stereo not given),89.2% (inactive)
8,COc1ccc(-c2nc(Cn3c(SCc4cccc(F)c4)nc4ccncc43)c(C)o2)cc1OC,60.1% (inactive)
9,COc1ccc(-c2nnc(COc3ccc4ccccc4c3)o2)cc1OC,91.6% (inactive)
10,O=C(Cn1ncc2c1-c1ccccc1OC2)Nc1ccc(S(=O)(=O)N2CCCCC2)cc1,84.8% (inactive)
11,CCNS(=O)(=O)c1ccc(NC(=O)c2cccnc2)cc1,99.6% (inactive)
12,CCCCCCSc1nc2c(c(=O)[nH]c(=O)n2C)n1C,90.3% (inactive)
13,CCOC(=O)C1=C(C)Nc2nc(C)nn2C1c1ccc(C)cc1 (stereo not given),97.8% (inactive)
14,COc1cc(C)c(S(=O)(=O)NCc2ccc3c(c2)OCO3)cc1C,102% (inactive)
15,O=C(Oc1ccnc2cc(Cl)ccc12)N1CCOCC1,87.8% (inactive)
16,CCC(Sc1nccn1C)C(=O)Nc1nnc(C)s1 (stereo not given),94.2% (inactive)
17,c1ccc(Oc2nc(Oc3ccccc3)nc(N3CCOCC3)n2)cc1,74.1% (inactive)
18,O=C(Nc1ccc(Oc2ccccc2)cc1)c1cnc2n(c1=O)CCS2,65.9% (inactive)
19,Nc1c(C(=O)NCc2ccccc2)nnn1Cc1ccc(F)cc1,92.1% (inactive)
